According to the supplement of paper PMC3414501:
Counter-ions that a name gives are not always drawn.

Legend:
[1] = system: S. cerevisiae SK1 pCDA2-eGFP (USY613), sporulating; test: CDA2-GFP sporulation assay sensitivity score (z-score vs DMSO controls); higher = stronger inhibition of sporulation, active = hit call of the paper;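 note: active if sensitivity score above 5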
[2] = system: S. cerevisiae NKY1551 his4x/his4B, sporulating; test: HIS4 meiotic recombination assay sensitivity score (z-score vs DMSO controls); higher = stronger inhibition of sporulation/recombination, active = hit call of the paper;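 note: active if sensitivity score above 5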
[3] = system: S. cerevisiae AD1-9 (efflux-pump deficient), vegetative growth in YPD; test: growth sensitivity score (doubling time z-score vs DMSO controls); higher = slower growth, strongly negative scores also mark growth inhibition (complete suppression), active = hit call of the paper
Summary of the method: (§1)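 Saccharomyces cerevisiae strains BY4741 and AD1-9 were seeded in rich medium in microtiter plates at an OD600 of 0.065. Compounds were added at a 1:100 dilution of DMSO stock. Optical density was read every 15 min for 24 hours on a Tecan GENios reader. Average doubling time was the time taken to reach a set generation point divided by generation number, and the growth sensitivity score was (compound mean − DMSO-control mean)/DMSO-control SD, using eight DMSO controls per experiment.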

[4] = system: S. cerevisiae BY4741 (wild-type), vegetative growth in YPD; test: as above
Summary of the method: as §1

| SMILES | CDA2-GFP sporulation assay sensitivity score [1] | HIS4 meiotic recombination assay sensitivity score [2] | growth sensitivity score [3] | growth sensitivity score [4] |
| --- | --- | --- | --- | --- |
| CNC(=C[N+](=O)[O-])NCCSCc1csc(CN(C)C)n1 [Nizatidine] (stock concentration (mM, diluted 1:100): 10) | -0.14 (inactive) | -0.53 (inactive) | -0.22 (inactive) | -0.09 (inactive) |
| CN1C(=O)CC[C@H]1c1cccnc1 [Cotinine] (stock concentration (mM, diluted 1:100): 10) | -0.11 (inactive) | -1.15 (inactive) | 1.38 (inactive) | 0.49 (inactive) |
| CC(C(=O)O)c1ccc(CC2CCCC2=O)cc1 (configuration not stated) [Loxoprofen sodium] (stock concentration (mM, diluted 1:100): 9.1) | -0.04 (inactive) | -0.15 (inactive) | -0.52 (inactive) | -0.61 (inactive) |
| CCCN[C@H]1CCc2nc(N)sc2C1 [Pramipexole hydrochloride] (stock concentration (mM, diluted 1:100): 7.1) | -0.08 (inactive) | -0.03 (inactive) | -2.17 | -0.39 (inactive) |
| COCCCOc1ccnc(C[S+]([O-])c2nc3ccccc3[nH]2)c1C (configuration not stated) [Rabeprazole] (stock concentration (mM, diluted 1:100): 10.6) | 11.4 (active) | 3.07 (inactive) | 31.5 (active) | 12.2 (active) |
| CNCCCCOc1ccccc1Cc1ccccc1 [Bifemelane] (stock concentration (mM, diluted 1:100): 10) | 1.21 (inactive) | 9.23 (active) | 127 (active) | 3.54 (active) |
| CC[C@H]1OC(=O)[C@H](C)C(=O)[C@H](C)[C@@H](O[C@@H]2O[C@H](C)C[C@H](N(C)C)[C@H]2O)[C@](C)(OC)C[C@@H](C)C(=O)[C@H](C)[C@H]2N(CCCCn3cnc(-c4cccnc4)c3)C(=O)O[C@]12C [Telithromycin] (stock concentration (mM, diluted 1:100): 10) | 4.62 (inactive) | 0.14 (inactive) | 4.79 (active) | 0.09 (inactive) |
| CCN1CCC[C@H]1CNC(=O)c1cc(S(N)(=O)=O)ccc1OC [Levosulpiride] (stock concentration (mM, diluted 1:100): 10) | 0.11 (inactive) | 0.77 (inactive) | -0.24 (inactive) | 0.25 (inactive) |
| NC(=O)c1cccnc1 [Nicotinamide] (stock concentration (mM, diluted 1:100): 10) | 4.17 (inactive) | 0.03 (inactive) | -0.97 (inactive) | -0.49 (inactive) |
| N[C@@H]1CONC1=O [D-Cycloserine] (stock concentration (mM, diluted 1:100): 10) | 0.63 (inactive) | -5.18 (inactive) | 1.38 (inactive) | 1.58 (inactive) |
| Nc1c2c(nc3ccccc13)CCCC2 [Tacrine hydrochloride] (stock concentration (mM, diluted 1:100): 9) | 10.2 (active) | -2.37 (inactive) | -5.79 | 2.93 (active) |
| CCN1CCC[C@H]1CNC(=O)c1c(O)c(Cl)cc(Cl)c1OC [Raclopride] (stock concentration (mM, diluted 1:100): 10) | 0.74 (inactive) | -0.66 (inactive) | -1.88 (inactive) | 0.66 (inactive) |
| COc1cc(OC)c(C(=O)CCCN2CCCC2)c(OC)c1 [Buflomedil hydrochloride] (stock concentration (mM, diluted 1:100): 8.9) | -0.24 (inactive) | -1.08 (inactive) | 0.38 (inactive) | 2.01 (active) |
| CCC(C)(C)N=C(NC#N)Nc1cccnc1 [Tocris-1355] (stock concentration (mM, diluted 1:100): 9.9) | 3.65 (inactive) | -1.39 (inactive) | -1.02 (inactive) | 0.46 (inactive) |
| Cn1c(NCCN(CCO)CCCc2ccc([N+](=O)[O-])cc2)cc(=O)n(C)c1=O [Nifekalant hydrochloride] (stock concentration (mM, diluted 1:100): 9.2) | 0.47 (inactive) | -0.61 (inactive) | 0.65 (inactive) | -0.07 (inactive) |
| CC(C)/N=c1\cc2n(-c3ccc(Cl)cc3)c3ccccc3nc-2cc1Nc1ccc(Cl)cc1 [Clofazimine] (stock concentration (mM, diluted 1:100): 10) | 0.66 (inactive) | -1.5 (inactive) | 108 (active) | 61.3 (active) |
| C#C[C@]1(O)CC[C@H]2[C@@H]3CCc4cc(OC)ccc4[C@H]3CC[C@@]21C [Mestranol] (stock concentration (mM, diluted 1:100): 10) | 4.85 (inactive) | -0.79 (inactive) | 3.53 (active) | 0.8 (inactive) |

| SMILES | CDA2-GFP sporulation assay sensitivity score [1] | HIS4 meiotic recombination assay sensitivity score [2] | growth sensitivity score [3] | growth sensitivity score [4] |
| --- | --- | --- | --- | --- |
| Nc1ccn([C@H]2CC[C@@H](CO)O2)c(=O)n1 [Zalcitabine] (stock concentration (mM, diluted 1:100): 10) | 1.61 (inactive) | -0.41 (inactive) | -0.86 (inactive) | -1.35 (inactive) |
| CCN(CC)C(=O)C1(c2ccccc2)CC1CN (configuration not stated) [Milnacipran] (stock concentration (mM, diluted 1:100): 10) | 2.47 (inactive) | -0.19 (inactive) | -0.1 (inactive) | -0.02 (inactive) |
| CC1=C(C(=O)O)N2C(=O)[C@@H](NC(=O)[C@H](N)c3ccccc3)[C@H]2SC1 [Cephalexin monohydrate] (stock concentration (mM, diluted 1:100): 10) | -1.64 (inactive) | -1.5 (inactive) | -0.53 (inactive) | 0.27 (inactive) |
| COc1cc(C(=O)NS(=O)(=O)c2ccccc2C)ccc1Cc1cn(C)c2ccc(NC(=O)OC3CCCC3)cc12 [Zafirlukast] (stock concentration (mM, diluted 1:100): 10) | 0.72 (inactive) | 1 (inactive) | 40.9 (active) | -1.75 (inactive) |
| CC(=O)O[C@]1(C(C)=O)CC[C@H]2[C@@H]3C=C(C)C4=CC(=O)CC[C@]4(C)[C@H]3CC[C@@]21C [Megestrol acetate] (stock concentration (mM, diluted 1:100): 10) | 0.75 (inactive) | -2.67 (inactive) | 38.5 (active) | 1.27 (inactive) |
| CN1C(C(=O)Nc2ccccn2)=C(O)c2ccccc2S1(=O)=O [Piroxicam] (stock concentration (mM, diluted 1:100): 10) | -3.86 (inactive) | 0.11 (inactive) | 0.98 (inactive) | 0.09 (inactive) |
| C#C[C@]1(O)CC[C@H]2[C@@H]3[C@H](C)CC4=C(CCC(=O)C4)[C@H]3CC[C@@]21C [Tibolone] (stock concentration (mM, diluted 1:100): 10) | 5.97 (inactive) | 1.06 (inactive) | 10.2 (active) | 0.52 (inactive) |
| Nc1[nH]c(=O)ncc1F [5-Fluorocytosine] (stock concentration (mM, diluted 1:100): 10.5) | 0.12 (inactive) | -1.29 (inactive) | 36.6 (active) | 54.5 (active) |
| Nc1ccn([C@@H]2O[C@H](CO)[C@@H](O)[C@@H]2O)c(=O)n1 [Cytarabine] (stock concentration (mM, diluted 1:100): 10) | -0.45 (inactive) | -0.49 (inactive) | -2.83 | -0.01 (inactive) |
| CC(C)Oc1ccc2c(=O)c(-c3ccccc3)coc2c1 [Ipriflavone] (stock concentration (mM, diluted 1:100): 10) | -1.58 (inactive) | -1.16 (inactive) | 3.44 (active) | -0.15 (inactive) |
| C[C@H]1C[C@H]2[C@@H]3CCC4=CC(=O)C=C[C@]4(C)[C@@]3(Cl)[C@@H](O)C[C@]2(C)[C@@]1(O)C(=O)CO [Beclomethasone] (stock concentration (mM, diluted 1:100): 10) | 1.56 (inactive) | -3.46 (inactive) | 2.68 (active) | 0.52 (inactive) |
| Nc1nc(Cl)nc2c1ncn2[C@H]1C[C@H](O)[C@@H](CO)O1 [2-Chloro-2-Deoxyadenosine] (stock concentration (mM, diluted 1:100): 10) | 1.98 (inactive) | -1.07 (inactive) | -1.81 (inactive) | -0.67 (inactive) |
| CC(C)C[C@H](NC(=O)[C@@H](O)[C@H](N)Cc1ccccc1)C(=O)O [Bestatin] (stock concentration (mM, diluted 1:100): 10) | -0.06 (inactive) | -1.06 (inactive) | -1.24 (inactive) | -1.14 (inactive) |
| COc1cc2nc(N(C)CCCNC(=O)C3CCCO3)nc(N)c2cc1OC (configuration not stated) [Alfuzosin] (stock concentration (mM, diluted 1:100): 10) | 0.06 (inactive) | -0.29 (inactive) | -1.12 (inactive) | -0.26 (inactive) |
| O=C1c2cccc3c2[C@H](CCC3)CN1[C@@H]1CN2CCC1CC2 [Palonosetron hydrochloride] (stock concentration (mM, diluted 1:100): 10) | 8.71 (inactive) | 5.73 (active) | 2.17 (active) | -1.82 (inactive) |
| CN(C)CC[C@@H](c1ccc(Cl)cc1)c1ccccn1 [Dexchlorpheniramine maleate] (stock concentration (mM, diluted 1:100): 7) | 7.64 (inactive) | 2.35 (inactive) | -0.12 (inactive) | 0.54 (inactive) |
